Details in all cases: concentration: 10 µM; 24 h
In assay [1] the test system is HCC1569. The assay is described as follows: cell number relative to DMSO (% of DMSO); higher = more cells (less growth inhibition / toxicity). In a few lines: (§1)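 HCC1569 and TDF cells (800 per well, 384-well plates, RPMI with 10% FBS) were treated with compounds at 10 µM for 24 h at 37 °C, in triplicate. Cells were fixed in 3.7% formaldehyde and stained with a rabbit anti-H1.0 antibody, an AlexaFluor 647 secondary and DAPI; six fields per well were imaged at ×10. H1.0 nuclear intensity or cell number is expressed as percent of the plate DMSO control, taking the median of replicates. HCC1569 values were smoothed for positional effects.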

For assay [2], the system named is TDF. Described as above. The essentials:
as §1

Assay [3] relates to TDF. The assay is described as follows: H1.0 immunofluorescence intensity relative to DMSO (% of DMSO); higher = stronger H1.0 induction, active = 120 or more. In a few lines:
as §1

The test system of assay [4] is HCC1569. The assay is described as follows: H1.0 immunofluorescence intensity relative to DMSO (% of DMSO); higher = stronger H1.0 induction, active = 140 or more. In a few lines: as §1

SMILES strings stand for the structures.
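For H1.0 immunofluorescence intensity relative to DMSO in this document: TDF is a line of transformed human dermal fibroblasts of mesenchymal origin.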
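For cell number relative to DMSO in this document: TDF denotes transformed human dermal fibroblasts of mesenchymal origin.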

Turning to `COc1cc(C2c3cc4c(cc3C(O)C3COC(=O)C23)OCO4)cc(OC)c1O` (configuration not stated) [4'-Demethylpipodophyllotoxin], the results for the cell number with HCC1569 [1] and in the assay on TDF [2] were 59.6 and 12.7, respectively. The H1.0 immunofluorescence intensity in the assay with TDF [3] was 157 (active); in the assay with HCC1569 [4] it was 132 (inactive).

Regarding `CC1OC(C[N+](C)(C)C)CC1O.[Cl-]` (racemic), the results for the cell number with HCC1569 [1] and with TDF [2] were 102 and 101, respectively. The H1.0 immunofluorescence intensity in the assay with TDF [3] was 96.4 (inactive); in the assay on HCC1569 [4] it was 92 (inactive).

For the compound `COc1ccc(CC2NCCc3cc(OC)c(OC)cc32)cc1OC.Cl` (configuration not stated), the values for the cell number with HCC1569 [1] and with TDF [2] were 99.3 and 109, respectively. The H1.0 immunofluorescence intensity is 94.3 (inactive) in the assay with TDF [3] and 80.5 (inactive) in the assay on HCC1569 [4].

Values taken from the supplement of paper PMC7156485.
